# Screen size: about 330,000 compounds; about 650 (0.2%) were called active. The entries come from a sample that favours actives as a whole. Values without a mark were called inactive. No stated cut-off is given here; in the data, active means inhibition above about 50%; inactive means the rest.
# Molecular target: Integrin alpha-4 (Homo sapiens) (UniProt P13612)
# Assay: inhibition in human VLA-4 binding assay, primary screen, VLA-4 allosteric modulator project, MLPCN library, flow cytometry, VLA-4 expressing cells (AID 2557)
# Details: ligand binding flow cytometry, active compounds read high, about 7 µM as worked out from the volumes in the protocol
# Chain of Integrin alpha-4 (Homo sapiens) (P13612 whole entry, looked up): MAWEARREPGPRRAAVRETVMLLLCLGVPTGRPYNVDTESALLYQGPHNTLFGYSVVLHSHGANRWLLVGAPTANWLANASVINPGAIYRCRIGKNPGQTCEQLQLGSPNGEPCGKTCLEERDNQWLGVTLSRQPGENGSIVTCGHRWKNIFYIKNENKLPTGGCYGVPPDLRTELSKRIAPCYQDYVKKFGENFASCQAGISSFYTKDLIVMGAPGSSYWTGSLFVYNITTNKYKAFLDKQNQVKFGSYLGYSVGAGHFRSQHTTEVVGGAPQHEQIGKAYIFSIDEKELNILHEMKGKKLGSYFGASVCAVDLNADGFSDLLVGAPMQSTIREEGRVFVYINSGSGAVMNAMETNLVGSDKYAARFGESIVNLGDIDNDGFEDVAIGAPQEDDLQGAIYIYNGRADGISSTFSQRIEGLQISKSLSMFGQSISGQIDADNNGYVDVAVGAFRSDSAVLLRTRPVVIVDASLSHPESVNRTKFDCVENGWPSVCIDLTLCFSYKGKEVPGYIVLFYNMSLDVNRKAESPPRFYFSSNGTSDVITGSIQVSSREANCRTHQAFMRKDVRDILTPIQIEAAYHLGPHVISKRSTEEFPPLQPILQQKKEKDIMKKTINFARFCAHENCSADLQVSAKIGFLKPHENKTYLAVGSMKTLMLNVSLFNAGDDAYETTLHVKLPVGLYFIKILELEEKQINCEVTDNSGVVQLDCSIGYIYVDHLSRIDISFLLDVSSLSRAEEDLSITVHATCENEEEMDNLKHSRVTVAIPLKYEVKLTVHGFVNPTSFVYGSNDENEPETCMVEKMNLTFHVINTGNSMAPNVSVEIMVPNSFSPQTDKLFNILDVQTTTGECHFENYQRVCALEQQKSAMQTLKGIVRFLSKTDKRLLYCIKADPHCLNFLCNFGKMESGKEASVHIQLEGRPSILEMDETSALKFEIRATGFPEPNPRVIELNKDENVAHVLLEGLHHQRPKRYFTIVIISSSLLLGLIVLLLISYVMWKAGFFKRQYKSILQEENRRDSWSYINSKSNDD
row,SMILES,inhibition
1,COc1cccc(-c2cccc(NC(=O)C3CCN(C4CCC4)CC3)c2)c1,58.8% (active)
2,O=C(Nc1ccc(F)c(Cl)c1)C1CCN(S(=O)(=O)c2cccnc2)CC1,12.9%
3,Cc1cccc(C)c1N1CCN(S(=O)(=O)N2CCCCC2)CC1,-7.93%
4,O=C(CCNC(=O)c1ccccc1Cl)NN=Cc1ccco1,4.92%
5,Cc1cc2cc3c(N)[nH]nc3nc2cc1C,10.6%
6,Cc1cc(C)c(C#N)c(SCC(=O)NN2CC(=O)N(c3ccccc3F)CC2=O)n1,13.8%
7,Cc1ccc(/C=C/C(=O)OCC(=O)NCc2ccc(Cl)cc2)o1,50.7% (active)
8,O=C(Nn1c(SCc2ccc([N+](=O)[O-])cc2)nc2ccccc2c1=O)c1ccc(F)cc1,-2.25%
9,CCc1ccc2c(c1)C1(NN=C(c3ccccc3)S1)C(=O)N2 (stereo not given),92.2% (active)
10,C=CC(COCc1ccccc1)N(CC(=O)OC)S(=O)(=O)c1cc(Br)ccc1OC (stereo not given),0.47%
11,COc1ccccc1CNC(=O)Cn1cc2c(n1)CCCC2,-20.9%
12,CCOC(=O)C1(CCOc2ccccc2)CCN(Cc2cc(OC)c(O)cc2Cl)CC1,7.42%
13,COC(=O)c1cc(NS(=O)(=O)c2ccc3c(c2)c(=O)n(C)c(=O)n3C)cc(C(=O)OC)c1,-0.04%
14,CC1(C)S[C@@H]2[C@H](NC(=O)COc3ccccc3)C(=O)N2C1C(=O)OCc1ccccc1 (stereo not given in full),-9.56%
15,CC(=NCc1ccc2c(c1)OCO2)C1=C(O)c2ccccc2C1=O,3.18%
16,CCC/C(O)=C1\C(=O)CC(C)(C)CC1=Nc1ccccc1OC,15.2%
17,Cn1cnc2c1c(=O)n(Cc1ccccc1C#N)c(=O)n2C,0.49%
18,CCO[C@H]1OC(C(=O)NCc2ccccc2)=C[C@@H](c2coc3ccccc3c2=O)[C@@H]1CCCO,-1.21%
19,COc1ccc(Nc2cc(Sc3ccc(OC)cc3)ncn2)cc1,4.33%
20,Cc1cc(OCCN2CCCC2)cc(C(C)C)c1,-8.43%
21,CC1(C(=O)NCCc2c[nH]c3ccccc23)C=CC2(CCCCC2)N1C(=O)c1ccccc1 (stereo not given),52.7% (active)
22,O=C(Nc1ncccc1O)c1ccc(C(=O)c2ccccc2)cc1,16.6%
23,CCCC[C@@H]1CN=C(N)N1CCc1cc(C(F)(F)F)cc(C(F)(F)F)c1,8.42%

row,SMILES,inhibition
1,OCC[C@H]1C[C@H](O)[C@@H](O)[C@]2(CCc3ccccc3O2)O1,-21%
2,CCOC(=O)N1CCC(c2cc(=O)n(-c3ccccc3)[nH]2)CC1,-1.65%
3,COc1ccccc1N(C(=O)Cn1nnc2ccccc21)C(C(=O)NCc1ccco1)c1ccc(C)o1 (stereo not given),14%
4,Cc1cccc(NC(=O)NC2(C)CCS(=O)(=O)C2)c1 (stereo not given),7.4%
5,Cc1ccc(S(=O)(=O)N(Cc2ccccc2)c2ccccn2)cc1[N+](=O)[O-],6.28%
6,N#C/C(=C/c1ccc(Cl)cc1)NC(=O)c1ccccc1,-2.66%
7,COc1cccc(N2C(=O)CC(N3CCN(S(=O)(=O)c4ccccc4)CC3)C2=O)c1 (stereo not given),12.7%
8,Cc1nc(NC(=O)C2CCCCC2)sc1C,3.52%
9,CC(=O)NCC(=O)N(C)C(C(=O)Nc1ccc2c(c1)OCCO2)c1ccccc1 (stereo not given),14.2%
10,CCc1ccc(NC(=O)Cn2nc(C)c([N+](=O)[O-])c2C)cc1,-5.52%
11,S=C(Nc1cccnc1)Nc1ccccn1,52.3% (active)
12,Cc1ccnc(NC(=O)c2ccco2)n1,63.2% (active)
13,CCN(CC(=O)Nc1c(F)cccc1F)C(=O)c1ccc(S(=O)(=O)N2CCCCC2)cc1,-0.6%
14,CC(C)(C)C(=O)Cn1c(NCCO)nc2ccccc21,-16.2%
15,Cc1ccc(C)c(N2CCN(C(=O)CCc3nc4ccccc4[nH]3)CC2)c1,8.4%
16,COCCOC(=O)C1=C(C)Nc2nc(C)nn2C1c1ccccc1 (stereo not given),76% (active)
17,C=CCSc1nnc2c(n1)-c1cccc3cccc-2c13,-4.2%
18,CN(c1ccccc1)S(=O)(=O)c1ccc(Cl)c(C(=O)OCC(=O)NCc2ccco2)c1,17.3%
19,O=C(NCCc1c[nH]c2ccccc12)c1cccc(Br)c1,2.59%
20,COC(=O)N/N=C/c1cn(CCCOc2ccc(C)cc2)c2ccccc12,1.98%
21,Cc1noc(C)c1CSCC(=O)N(CCC(C)C)c1c(N)n(Cc2ccccc2)c(=O)[nH]c1=O,-2.16%
22,CCCCOc1ccc(N(CC(=O)NC(C)C)C(=O)CCC(=O)Nc2ccccn2)cc1,23.1%
23,COc1ncnc2c1N=C1CC(C)(C)CC(N)=C1S2,-11.6%

row,SMILES,inhibition
1,COc1ccccc1N1CCN(c2ncnc3sc(C)c(-c4ccccc4)c23)CC1,-10.6%
2,Cc1ccc(NC(=O)OCCNC(=O)c2ccncc2)cc1,-1.13%
3,Cc1ccc(N(CC(O)CN2CCCC2)S(=O)(=O)c2ccccc2)cc1 (stereo not given),4.52%
4,O=C(Nc1nc(-c2ccco2)c(-c2ccco2)s1)c1ccco1,-14.9%
5,O=C(Nc1cccc(-c2cccc(Cl)c2)c1)C1CCN(C2CCC2)CC1,3.72%
6,COc1cc(C(C(=O)NC2CCCC2)N(C(=O)c2ccco2)c2ccccc2C(C)=O)cc(OC)c1OC (stereo not given),-1.99%
7,O=C(C1CCCO1)N1CCN(C(=S)NC2CC2)CC1 (stereo not given),8.17%
8,O=C(CN(C(=O)CNC(=O)c1cccs1)c1cccc(F)c1)NC1CCCCC1,5.25%
9,COC(=O)[C@@]12CCCN1[C@H](c1ccc(-c3ccc(F)cc3)c(OC)c1)[C@H]1C(=O)N(C)C(=O)[C@H]12,21.7%
10,CC1(C)CC(=O)C(N=Nc2c(F)cccc2F)=C(O)C1,6.6%
11,CCn1c(/C=N/NC(=O)c2ccc(OC)cc2)nc2ccccc21,-11%
12,COC(=O)[C@@H]1C[C@H]2CC[C@H](O)C[C@H]2N1Cc1ccc(N2CCN(C)CC2)cc1,-1.75%
13,CCOc1cc(C(=S)N2CCOCC2)ccc1OS(=O)(=O)c1ccc(Br)cc1,6.18%
14,O=C(CN1CCSCC1)N/N=C/c1ccc(F)cc1,-0.98%
15,COc1ccccc1CNC(=O)c1ccc(Cl)c(S(=O)(=O)N2CCCC2)c1,4.64%
16,CC(=O)N1CCc2cc(S(=O)(=O)Nc3ccccc3N3CCN(C)CC3)ccc21,54% (active)
17,Cc1cc(NC(=O)COC(=O)/C=C/c2ccc(C)o2)no1,4.12%
18,O=C(c1cccnc1)N1CCN(S(=O)(=O)c2cccs2)CC1,0.7%
19,Cc1nn(Cc2ccc(Cl)c(Cl)c2)c(C)c1NC(=O)c1cc(C2CC2)on1,55% (active)
20,CCNC(=S)NNC(=O)Cc1ccccc1,94.9% (active)
21,CCOc1cc(NC(=S)NCCCN(C)C)c(OCC)cc1NC(=O)C1CC1,-0.39%
22,Cc1ccc(NC(=O)OCc2cncs2)cc1,52.5% (active)
23,NC(=O)c1ccsc1NC(=O)c1ccco1,-45.2%

row,SMILES,inhibition
1,O=C(Nn1c(-c2ccccc2)nc2ccccc2c1=O)c1ccc([N+](=O)[O-])cc1,52% (active)
2,CC1O[C@@H](OC2C(O)C(C)O[C@H](OC(=O)[C@]34CCC(C)(C)C[C@H]3C3=CCC5[C@@]6(C)CC(O)C(O[C@@H]7OC(CO)C(O)[C@@H](O)[C@@H]7O)[C@@](C)(C(=O)O)C6CC[C@@]5(C)[C@]3(CO)CC4)C2O[C@H]2OC(C)[C@@H](O[C@@H]3OCC(O[C@@H]4OC(CO)C(O)[C@H](O)C4O)[C@@H](O)[C@@H]3O)[C@H](O)C2O)C(O)C(O)C1O (stereo not given in full),-0.38%
3,Cc1cc(C)cc(C(=O)NCC(=O)OCC(=O)N2CCCCC2)c1,51.9% (active)
4,COc1ccc(C2C(C#N)=C(N)Oc3n[nH]c(C)c32)cc1CN1CCN(c2ccc(F)cc2)CC1 (stereo not given),5.55%
5,CC[C@@H]1CCCCc2ccccc2[C@@H](C(=O)C[C@H](O)CC(C)=O)OC1=O,-25.7%
6,CCN(CC)S(=O)(=O)c1ccc(OC)c(NC(=O)CCc2c(C)noc2C)c1,9.08%
7,COC(=O)[C@@H]1C[C@@]2(O)[C@@H](O)[C@@H](O)[C@@H](O)C[C@H]2N1Cc1ccc(C)s1,23.4%
8,O=C(CN(C(=O)c1nsc(Cl)c1Cl)c1cccc(F)c1)NC1CCCC1,5.34%
9,Cc1cc(C)nc(Nc2n[nH]c(-c3ccccc3N)n2)n1,2.65%
10,CC(=O)N1CCc2cc(S(=O)(=O)NC3CCCCC3)ccc21,-5.2%
11,CCOC(=O)c1sc(NC(=O)CSc2nc(O)c(Cc3ccccc3)c(=O)[nH]2)nc1C,2.73%
12,Cc1ccc(CNC(=O)CCCNC(=O)c2ccc(Cl)cc2)n1C,-1.01%
13,CN1CCN(CC(=O)Nc2cccc([N+](=O)[O-])c2)CC1,-3.14%
14,CC1(C)S[C@@H]2[C@H](N=CN3CCCCCC3)C(=O)N2[C@H]1C(=O)O,4.34%
15,Cc1cc(C(=O)Nc2c(C)nn(Cc3ccccc3)c2C)on1,34.7%
16,O=C(O)CSCC(=O)Nc1ccc(C(F)(F)F)cc1,4.49%
17,Cc1cc(C(=O)OCC(=O)Nc2ccccc2Cl)c(C)o1,-2.15%
18,CC(C)(C)NC(=O)NC(=O)COC(=O)Cn1c(C(F)(F)F)nc2ccccc21,60.1% (active)
19,O=C1NC2(CCCCC2)N=C1c1ccccc1,7.05%
20,Cc1cc(C(=O)NNC(=S)NC(C)c2ccccc2)cs1 (stereo not given),6.13%
21,CC(=O)N1CCOc2ccc(S(=O)(=O)N3CCC(C(=O)Nc4ccccc4F)CC3)cc21,47.6%

# Source: PubChem BioAssay AID2557 (NMMLSC, 2010)
